# The whole screen tested about 1,200 compounds, of which about 400 (33%) were called active. The rule behind the calls is not given here. The list is a sample of the results. Entries with a potency or affinity are not part of this list.
# Assay: mammalian cell cytotoxicity, dose response, cytotoxicity control (AID 434958);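 note: cells exposed to compound for 72 hours before readout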
# Conditions: cytotoxicity counter-screen; series mostly up to 40 µM; viability: at the top concentration
row,Structure (SMILES),viability
1,COc1cccc(-c2nnn(CC(=O)Nc3cc(OC)c(NC(=O)c4ccco4)cc3OC)n2)c1,85.2% (inactive)
2,COCCCn1c(=O)/c(=C\c2ccccc2OC(C)C)s/c1=C(/C#N)C(=O)Nc1ccc(C(=O)O)cc1,87% (inactive)
3,O=C1c2ccccc2N2C(=O)c3ccccc3C2N1O (configuration not stated),98.3% (inactive)
4,CSc1ccccc1NC(=O)c1c(Br)cnn1C,91.4% (inactive)
5,C(=N\n1cnnc1)/c1ccc(-c2ccccc2)cc1,93.4% (inactive)
6,CCc1ccc(N2C(=O)c3sc4nnc(-c5ccccc5)c(=O)n4c3C2=O)cc1,95% (inactive)
7,Cn1c(/C=C/c2ccc(Cl)cc2)nc2ccccc2c1=O,94.1% (inactive)
8,CCOc1ccc2c(c1)c(C(C)=O)c(C)n2-c1ccccc1,86.3% (inactive)
9,CCOC(=O)c1sc(NC(=O)CN2CCN(c3ccc(OC)cc3)CC2)nc1C,92.4% (inactive)
10,O=c1cc(C(F)(F)F)c2sc(N3CCCCC3)nc2[nH]1,94.1% (inactive)
11,COc1ccc(NC(=O)CCC2CCCC2)cc1OC,98% (inactive)
12,CCN(CC)C(=O)COc1ccc(-c2nnc(Nc3ccc(OC)c(C(=O)NC)c3)c3ccccc23)cc1,91.5% (inactive)
13,CCCc1cc(C(=O)Nc2ccc(C(C)=O)cc2)no1,95.1% (inactive)
14,O=C1c2cccc3c(N4CCCCC4)ccc(c23)C(=O)N1c1ccccn1,95.5% (inactive)
15,COC(=O)c1ccc(-c2cc(C(=O)O)c3cc4c(cc3n2)OCCO4)cc1,98.5% (inactive)
16,C/C(=N\NC(=O)c1csc2ccccc12)c1ccc(O)cc1,87.5% (inactive)
17,C/C(=N/NC(=O)c1ccccn1)c1ccncc1,96.5% (inactive)
18,O=C(NN=C(Cc1ccccc1)Cc1ccccc1)c1ccccc1F,84.8% (inactive)
19,C/C(=N\NC(=O)c1ccncc1)c1c(O)n(-c2ccccc2)c(=O)[nH]c1=O,99.5% (inactive)
20,S=C(Nc1ccccc1Cl)N1CCCC(c2ccccc2)=N1,87.8% (inactive)
21,CCN(CC)c1ccc(C=N/C(C#N)=C(\N)C#N)cc1,96.9% (inactive)
22,COc1nc(-c2ccccc2)ccc1-c1noc(-c2cccnc2)n1,87.6% (inactive)
23,CCn1nc(C)c([N+](=O)[O-])c1C(=O)NNC(=O)c1ccccc1Cl,103% (inactive)
24,COc1cccc(-c2ccc(-c3noc(-c4ccccc4F)n3)c(OC)n2)c1,81.9% (inactive)

row,Structure (SMILES),viability
1,Cc1cc(Br)cc2c(C(=O)NCC3CCCO3)cc(-c3ccccc3)nc12 (configuration not stated),83% (inactive)
2,CCCn1c2ccccc2c2nnc(SCC(=O)OCC)nc21,104% (inactive)
3,CC(C)(C)c1cc(Cc2ccccc2)[nH]n1,94.1% (inactive)
4,COc1ccc([N+](=O)[O-])cc1NS(=O)(=O)c1ccc(Cl)c(C(=O)Nc2sc3c(c2C#N)CCCCC3)c1,99% (inactive)
5,CCCC(=O)Nc1nc(-c2ccccc2)ns1,96.2% (inactive)
6,Cc1ccc(C)c(S(=O)(=O)N2CCN(CC(=O)NC(C)c3ccccc3)CC2)c1 (configuration not stated),91.4% (inactive)
7,O=c1oc(-c2ccccc2F)nc2scc(-c3ccccc3)c12,94.1% (inactive)
8,Cc1ccc(C2=NN(C(=O)CN3C(=O)c4ccccc4S3(=O)=O)C(c3ccco3)C2)cc1 (configuration not stated),82.9% (inactive)
9,COCCOC(=O)c1c(C)oc2ccc(OCc3cc(C(=O)OC)oc3C)cc12,90.5% (inactive)
10,Cc1sc2nc(C(C)Nc3ccccc3N3CCOCC3)[nH]c(=O)c2c1C (configuration not stated),88.9% (inactive)
11,CCCc1cc(NC(=O)COC(=O)c2nccnc2N)n(-c2ccccc2)n1,102% (inactive)
12,CC(C)CCN1CC(O)=C(c2nc3ccccc3[nH]2)C1=N,84.1% (inactive)
13,O=C(Nc1nnc(-c2ccc3c(c2)OCCO3)o1)C1CCCCC1,89.3% (inactive)
14,O=C(Nc1nc(-c2ccc3c(c2)OCCO3)cs1)c1ccc(S(=O)(=O)N2CCCCC2)cc1,91.1% (inactive)
15,CCSc1nnc(NC(=O)CSc2nccn2-c2cccc(C)c2)s1,102% (inactive)
16,Cc1c(C(=O)NCCC2=CCCCC2)sc2ncnc(N3CCCCC3C)c12 (configuration not stated),82.1% (inactive)
17,Cc1cc(C)c(NC(=O)CC(C)(C)C)c(Cl)c1,96.5% (inactive)
18,COc1ccc(OC)c(NC(=O)CS(=O)(=O)c2ccccc2)c1,96.5% (inactive)
19,Cc1cc(C)c2oc(-c3ccc(Cl)c(NC(=O)c4ccc(C#N)cc4F)c3)nc2c1,86.5% (inactive)
20,Cc1ccc(OCC(=O)Nc2ccc(-c3nc4ncccc4o3)cc2)c(C)c1,103% (inactive)
21,CCc1ccc(NC(=S)Nc2ccc3cn[nH]c3c2)cc1,101% (inactive)
22,O=C(COC(=O)c1ccc(Cl)cc1[N+](=O)[O-])NNC(=O)c1cccs1,107% (inactive)
23,NC(=S)N/N=C/c1ccc([N+](=O)[O-])cc1,106% (inactive)
24,NNC(=S)NC1CC2CC1C1C=CCC21 (configuration not stated),91.1% (inactive)

row,Structure (SMILES),viability
1,CCc1nc2scc(-c3cccs3)c2c(=O)o1,111% (inactive)
2,Cc1c(-c2ccncc2)oc2ccc(Br)cc2c1=O,95.4% (inactive)
3,Cc1ccc2c(Cl)cc(Cl)c(OCc3c(C)noc3C)c2n1,94.7% (inactive)
4,O=C(N/N=C/c1ccc(OC(=O)c2ccc3c(c2)OCO3)cc1)c1cncc(Br)c1,97.2% (inactive)
5,Cc1ccc(/C=N\NC(=O)c2csnn2)cc1,95.1% (inactive)
6,Cc1cccc(C)c1NC(=O)C1CC2CCC1C2 (configuration not stated),100% (inactive)
7,COC(=O)c1c(NC(=O)c2ccc(C)cc2)csc1C,94.8% (inactive)
8,Cc1ccc(C)c(N2CCN(CC3CC=CCC3)CC2)c1 (configuration not stated),97.1% (inactive)
9,Cc1cc(Br)ccc1NC(=O)c1ccccc1-c1ccccc1,90.7% (inactive)
10,O=C(COC(=O)C1CC1)NCc1ccccc1Cl,109% (inactive)
11,Cc1ccc(C2=N/C(=C\c3cccc(F)c3)C(=O)O2)cc1,93.8% (inactive)
12,COC(=O)c1sc(-c2ccc(C(C)(C)C)cc2)cc1NC(=O)CCC(=O)O,84.9% (inactive)
13,O=C(COc1ccc(Cl)cc1)OCC(=O)N1CCCCCC1,99.3% (inactive)
14,Cc1ccc(C)c(-n2c(-c3ccco3)n[nH]c2=S)c1,105% (inactive)
15,O=C(NN1C(=O)c2cc(Br)ccc2NC1c1ccccc1Cl)c1ccncc1 (configuration not stated),85.9% (inactive)
16,COc1ccc2cc(C3=CCCCC3)ncc2c1,97.6% (inactive)
17,CCOc1ccc(-c2nnc(-c3ccc(OC)cc3)o2)cc1,91.7% (inactive)
18,COc1cccc(/C=C/c2[nH]c(=O)[nH]c(=O)c2[N+](=O)[O-])c1O,108% (inactive)
19,COc1ccc(-c2cc(C(N)=O)nc(N3CCCCCC3)n2)cc1,95.8% (inactive)
20,O=c1oc(-c2cccs2)nc2sc3c(c12)CCCC3,96.4% (inactive)
21,CC(C(=O)Nc1sc2c(c1C(=O)NCc1ccco1)CCCC2)N1C(=O)c2ccccc2C1=O (configuration not stated),81.9% (inactive)
22,O=c1oc(-c2ccco2)nc2sc3c(c12)CCCCC3,98.2% (inactive)
23,O=C(Cn1cnc2sc3c(c2c1=O)CCCC3)NCC(=O)Nc1ccccc1F,106% (inactive)
24,COc1ccccc1C(=O)Nc1sc2c(c1C(=O)NCc1ccco1)CCCC2,84.7% (inactive)

row,Structure (SMILES),viability
1,N#Cc1cc2c(nc1SCC(=O)Nc1sc3c(c1C#N)CCC3)CCCC2,88.3% (inactive)
2,CCOc1nnnc2c1sc1nc(N3CCOCC3)c3c(c12)CCCC3,86.5% (inactive)
3,Fc1ccc(C2Nc3cccc4cccc(c34)N2)cc1,87% (inactive)
4,CCC(CC)C(=O)Nc1ccc(Sc2ccc([N+](=O)[O-])cc2)cc1,85.5% (inactive)
5,Cc1nc(S/C(=C\c2ccc(OCc3ccccc3Cl)cc2)C(=O)O)n[nH]1,86.2% (inactive)
6,CCn1nnnc1SCC(=O)c1ccc(C)cc1C,105% (inactive)
7,CSc1ccccc1C(=O)Nc1ccc2c(c1)OCCO2,86.6% (inactive)
8,O=C(NN=C1CCCC1)c1cccs1,97.9% (inactive)
9,CC(C)OCc1c(C(=O)Nc2nccs2)oc2ccccc12,84.7% (inactive)
10,COc1ccc(/C=N/Nc2nc(-c3ccc(C)cc3)c(NC(C)=O)s2)cc1OC,85.2% (inactive)
11,COc1ccc(-c2cc(C(F)F)nc(-n3nc(C)cc3C)n2)cc1,109% (inactive)
12,Cc1onc(-c2c(Cl)cccc2Cl)c1/C(N)=N/OC(=O)C1CC1,104% (inactive)
13,CCOc1ccc2cc(S(=O)(=O)N3CCCCC3)ccc2c1,90.6% (inactive)
14,COc1cccc(-n2c([S-])c(C(=O)Nc3ccc(S(=O)(=O)N4CCOCC4)cc3)[n+]3cc(C(N)=O)ccc23)c1,93.7% (inactive)
15,S=C(Nc1ccc(Cl)cc1)c1nc2ccccc2s1,98.3% (inactive)
16,COc1ccc(NC(=O)CSc2nncn2C)c([N+](=O)[O-])c1,97% (inactive)
17,CC1(c2ccc([N+](=O)[O-])cc2)NC(=O)N(CC(=O)c2ccc3c(c2)OCO3)C1=O (configuration not stated),96.8% (inactive)
18,O=C(CSc1n[nH]c(=O)n1C1CC1)c1ccc2c(c1)OCCO2,94.2% (inactive)
19,O=C(/C=C/c1ccccc1)NC1CC2CCC1C2 (configuration not stated),103% (inactive)
20,O=S(=O)(Nc1ccccc1)c1ccc2c(c1)CCO2,93.8% (inactive)
21,Cc1ccc(-c2nc3[nH]c(=O)cc(NC(=O)C(C)C)n3n2)cc1,112% (inactive)
22,COCCNC(=S)N/N=C(\C)c1cccc(OC)c1,94.5% (inactive)
23,CCOCC(=O)Nc1ccc(F)c(F)c1,98.5% (inactive)
24,O=C(CC12CC3CC(CC(C3)C1)C2)NCc1ccc(F)cc1,94% (inactive)

row,Structure (SMILES),viability
1,O=c1c2c(nc3n1CCCCC3)sc1c(O)c(Br)ccc12,89.9% (inactive)
2,COc1ccc(-c2csc(/C=C/c3ccc4c(c3)OCO4)n2)cc1OC,103% (inactive)
3,COc1cc(NC(=O)c2ccc(Cl)cc2)c(OC)cc1NC(=O)CN1CCOCC1,94.5% (inactive)
4,CN(C)S(=O)(=O)c1ccc(NC(=O)c2cc3ccccc3o2)cc1,94.6% (inactive)
5,Cc1ccccc1NC(=O)c1ccc(CN(c2ccccc2)S(=O)(=O)c2ccccc2)cc1,86.9% (inactive)
6,CNC(=O)Nc1cccc(-c2cc(-c3c(Cl)cccc3Cl)no2)c1,84.4% (inactive)
7,O=c1oc(-c2ccccc2)nc2sc3c(c12)CCC3,96.8% (inactive)
8,C=CCn1cc(C(=O)NCCCOC)c(=O)c2cc(S(=O)(=O)N(CC)CC)ccc21,90.7% (inactive)
9,CC(OC(=O)c1ccc([N+](=O)[O-])o1)C(=O)NC1CCCCC1C (configuration not stated),90.8% (inactive)
10,C#CCOc1c(Cl)cc(/C=N/NC(N)=S)cc1OCC,96.7% (inactive)
11,BrC(=C\c1ccccc1)/C=N/N1CCN(c2ccccn2)CC1,104% (inactive)
12,Cc1ccc(C(=O)N2CCC3(CC2)Oc2ccc(F)cc2C(=O)C32CC(c3cccnc3)=NO2)s1 (configuration not stated),98.1% (inactive)
13,COc1ccc(C(=O)Nc2ccc3nc(N4CCCCC4)cc(C)c3c2)c(OC)c1,94.4% (inactive)
14,O=C(Nc1c2c(nc3ccccc13)CCCC2)c1ccccc1F,108% (inactive)
15,COc1ccc(-c2sc3cc(OC)c(OC)cc3c2C#CCCO)cc1,89.1% (inactive)
16,CCN(CC(=O)Nc1ccccc1OC)C(=O)c1cc(S(=O)(=O)N2CCCCCC2)ccc1OC,95.8% (inactive)
17,C/C(=N\NC(=S)NCc1ccccc1)c1cccc(Br)c1,95.1% (inactive)
18,O=C(Cc1cccc2ccccc12)N/N=C/c1ccc(O)c([N+](=O)[O-])c1,99.7% (inactive)
19,O=C(COc1cccc2cccnc12)N/N=C/c1ccc(O)cc1,95.2% (inactive)
20,CN(C)c1ccc(S(=O)(=O)NCC(=O)OCC(=O)Nc2cccc(Cl)c2)cc1[N+](=O)[O-],96.4% (inactive)
21,O=C(NCc1nc2ncc(Br)cc2[nH]1)c1ccccc1,94.1% (inactive)

# Source: PubChem BioAssay AID434958 (Southern Research Specialized Biocontainment Screening …, 2010)
